# From PubChem BioAssay AID2391 (Southern Research Specialized Biocontainment Screening …, 2010)
# The whole screen tested about 310,000 compounds, of which about 410 (0.13%) were called active. Not shown: some 2% with an inconclusive outcome. A selection follows. Results with a measured potency or affinity are listed apart. A number with no mark means an inactive call. The rule behind the calls is not given here.
# Assay: inhibition of RSV-induced cytopathic effect – HEp-2 cells, primary 10 µM value included (AID 2391)
# Details: at 10 µM, hits give high values
row,Compound,CPE inhibition [%]
1,COC(=O)[C@H](CCSC)NC(=O)NCCc1ccccc1F,0.16
2,CC1CCN(Cc2c(C(=O)N/N=C/c3ccc(OC(C)C)cc3)nnn2-c2nonc2N)CC1,3
3,COc1ccc(C2C3=C(CC(C)(C)CC3=O)N(C)C3=C2C(=O)CC(C)(C)C3)cc1OC,4.11
4,COC(=O)C1=C(N)Oc2cc(C)n(CCCn3ccnc3)c(=O)c2C1c1cccc(Cl)c1 (centres undefined),1.81
5,COc1ccc(-c2cc(C(=O)N3CCCCC3)c3ccccc3n2)cc1,0.19
6,CCOc1ccc(-c2cc(C(=O)N/N=C(\C)c3cccnc3)c3ccccc3n2)c(OCC)c1,0.9
7,COc1ccc(-c2cc(C(=O)N3CCN(c4ncccn4)CC3)c3ccccc3n2)c(OC)c1,0.07
8,O=C(N/N=C/c1ccc2c(c1)OCO2)c1cc(-c2ccccc2)nc2ccccc12,1.93
9,CCOc1ccc(-c2cc(C(=O)O)c3ccccc3n2)cc1,8.94
10,O=C(N/N=C/c1ccc2c(c1)OCO2)c1cc(-c2ccccc2Cl)nc2ccccc12,4.7
11,COc1ccc(CN(C)CC(=O)Nc2ccccc2C(F)(F)F)c(OC)c1,0.3
12,CCOC(=O)C1CCCN(C(=O)c2cccc(S(=O)(=O)N(C)c3ccc(C)cc3)c2)C1 (centres undefined),0.68
13,Cc1cccc(/C=N/NC(=O)c2cccc(NC(=O)c3ccccc3)c2)n1,1.75
14,CC1(C)CC(=O)C=C(NNC(=O)c2ccc(N)cc2)C1,1.88
15,O=C(CN(C(=O)c1csnn1)c1cccc2c1CCCC2)NCc1ccc(F)cc1,1.67
16,CCOC(=O)c1c(CN2CCOCC2)oc2ccc(OC(C)=O)cc12,2.6
17,COc1ccc(OCc2cc(C(=O)N3CCCC(CO)C3)no2)c2ccccc12 (centres undefined),3.56
18,CC1CC(C)(C)NC(=S)N1CC(=O)N1CCN(Cc2ccccc2)CC1 (centres undefined),-0.71
19,Clc1ccc(OCc2nnc(-c3ccccc3Br)o2)cc1,11.5
20,COc1ccc(-c2nc(CN3CCC(C(=O)N4CCc5ccccc54)CC3)c(C)o2)cc1OC,0.12
21,COc1ccc(-c2nn(-c3ccccc3)cc2C2CC(c3cccs3)=NN2C(=O)CCCC(=O)O)cc1 (centres undefined),6.41
22,O=C(O)CCC(=O)N1N=C(c2cccs2)CC1c1cn(-c2ccccc2)nc1-c1ccccc1 (centres undefined),1.96

row,Compound,CPE inhibition [%]
1,CCCCCCSc1cccc(-c2nc3ccc(Cl)cn3c2NCc2ccccc2)c1,-1.21
2,O=C(CCSc1nnc2scc(-c3ccccc3)n12)Nc1nc(-c2ccccc2)ns1,9.19
3,CCN(c1ccccc1)S(=O)(=O)c1cccc(C(=O)NCC(c2cccs2)N(C)C)c1 (centres undefined),-0.95
4,CCOC(=O)C1=C(C)N=c2s/c(=C\c3ccc(OCC(=O)O)c(OC)c3)c(=O)n2C1c1ccc(OC)cc1 (centres undefined),2.77
5,CCOC(=O)C1=C(C)N=c2s/c(=C\c3ccc(OCC(=O)O)cc3)c(=O)n2C1c1ccc(Cl)cc1 (centres undefined),18.1
6,CC1CC(C)CN(S(=O)(=O)c2ccc(C(=O)OCC(=O)NCCN3C(=O)CSC3=O)cc2)C1 (centres undefined),0.02
7,Cc1nnc(SCC(=O)N(C2CCCCC2)C2CCS(=O)(=O)C2)n1N (centres undefined),-1.53
8,O=C(CSc1nc2ccccc2o1)N1CCCC1,-0.37
9,COC(=O)C1=C(C)N(Cc2ccco2)C(=O)N[C@@H]1c1ccc(Br)cc1,0.6
10,COC(=O)C1=C(C)N(Cc2ccco2)C(=O)N[C@@H]1c1cccc(C(F)(F)F)c1,4.06
11,COC(=O)C1=C(C)N(CC2CC2)C(=O)N[C@H]1c1ccc(Br)cc1,27
12,CCN1C(=O)N[C@@H](c2cccc(C(F)(F)F)c2)C(C(=O)OC)=C1C,-0.08
13,COC(=O)C1=C(C)N(Cc2ccco2)C(=O)N[C@@H]1c1ccco1,0.83
14,COC(=O)C1=C(C)N(Cc2ccco2)C(=O)N[C@@H]1c1ccccc1,2.19
15,CCOCCOC(=O)C1=C(C)Nc2ccc(C)cc2S1,2.03
16,CN(C(=O)COC(=O)c1cc(S(=O)(=O)N2CCOCC2)ccc1Cl)C1CCS(=O)(=O)C1 (centres undefined),-1.51
17,CCn1nnnc1-c1ccc(OC)c(S(=O)(=O)Nc2ccc(C(=O)OC)cc2)c1,1.29
18,Cc1ccc(CC(=O)NCC2CCCCC2)cc1,0.51
19,Cc1ccsc1CNC1C2CC3CC(C2)CC1C3 (centres undefined),-1.39
20,Cc1ccc(C(=O)N/C(=C\c2ccc(Cl)cc2)C(=O)NCCCN2CCOCC2)cc1,2.02
21,CC(C)c1ccc(/C=C(\NC(=O)c2ccccc2)C(=O)NCCN2CCOCC2)cc1,0.84
22,CC(C)c1ccc(/C=C(\NC(=O)c2ccccc2)C(=O)NCCCN2CCOCC2)cc1,0.11
